Screening results (PubChem BioAssay)
DAGLB inh: diacylglycerol lipase beta (human) inhibition; Q8NCG7; HEK293T DAGLB membrane lysate, EnzChek fluorogenic substrate; inhibition, % at 5.17 µM; 0.059% of 340,000 active; AID 504411; in the data active = inhibition above about 34%
PAFAH1B3 FP inh: PAFAH1B3 (human) inhibition. Q15102. recombinant PAFAH1B3, FP-rhodamine probe, fluorescence polarization. inhibition, % at 3.39 µM. 0.28% of 340,000 active. AID 492972;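 active = inhibition above the screen-wide average of all tested compounds plus 3 SD, cut at about 25% in these data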
Target sequence (Q15102 whole entry, looked up): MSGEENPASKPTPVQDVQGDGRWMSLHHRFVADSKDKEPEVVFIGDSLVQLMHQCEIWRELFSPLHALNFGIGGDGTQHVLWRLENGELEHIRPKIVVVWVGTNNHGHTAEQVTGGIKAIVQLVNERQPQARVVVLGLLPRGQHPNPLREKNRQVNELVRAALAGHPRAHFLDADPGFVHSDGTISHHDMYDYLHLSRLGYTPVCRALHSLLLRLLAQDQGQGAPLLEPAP
pPAFAH FP inh: pPAFAH (human) enzyme inhibition. Q13093. recombinant pPAFAH, FP-rhodamine probe fluorescence polarization. inhibition, % at 3.39 µM. 1.5% of 330,000 active;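 active = inhibition above the mean inhibition across the screen plus 3 SD, cut at about 25% in these data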;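 also: inhibitors block binding of the rhodamine activity-based probe so polarization drops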
HTRA1 inh: HTRA1 (human) protease inhibition; Q92743; AID 504803; inhibition, % at 5.96 µM; 0.5% of 340,000 active; recombinant HTRA1, FP-rhodamine activity-based probe, fluorescence polarization; in the data active = inhibition above about 36%
PAFAH1B2 FP inh: inhibitors of human PAFAH1B2; inhibition, % at 3.39 µM; P68402; recombinant PAFAH1B2, FP-rhodamine activity probe, fluorescence polarization; 1.2% of 340,000 active;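 active = inhibition above the mean of all tested compounds plus 3 SD, cut at about 24% in these data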
Target sequence (P68402 whole entry, looked up): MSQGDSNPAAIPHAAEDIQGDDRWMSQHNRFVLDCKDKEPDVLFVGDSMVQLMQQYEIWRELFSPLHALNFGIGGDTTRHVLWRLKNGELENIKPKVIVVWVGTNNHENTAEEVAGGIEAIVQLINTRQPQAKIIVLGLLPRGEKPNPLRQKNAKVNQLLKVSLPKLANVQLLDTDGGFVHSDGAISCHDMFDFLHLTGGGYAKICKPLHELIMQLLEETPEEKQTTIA
PAFAH2 inh: inhibitors of human PAFAH2. Q99487. recombinant PAFAH2, FP-rhodamine activity probe, fluorescence polarization. inhibition, % at 3.39 µM. 0.99% of 340,000 active;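 active = inhibition above the mean over all tested compounds plus 3 SD, cut at about 30% in these data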;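 also: inhibitors block probe labeling of enzyme so polarization drops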
Hits are given with their value; n = inactive; x = no result shown. Compounds with a hit are over-represented: about 2.8% of the library has one in this group of screens.

SMILES	DAGLB inh	PAFAH1B3 FP inh	pPAFAH FP inh	HTRA1 inh	PAFAH1B2 FP inh	PAFAH2 inh
O=C(CSc1ccccn1)N/N=C/c1c[nH]c2ccccc12	n	n	n	n	n	n
CCN(C(=O)c1ccc(NC(=O)Cc2ccccc2)cc1)c1ccccc1	n	n	x	n	26	n
Cc1cccc(C(=O)OCC(=O)N2CCN(C(=O)c3ccco3)CC2)c1O	n	n	n	n	n	n
NS(=O)(=O)c1ccc(NC(=O)COC(=O)c2ccc3c(c2)OCCO3)cc1	n	n	n	n	n	n
O=C(COC(=O)c1ccccc1Br)Nc1cc(S(=O)(=O)N2CCOCC2)ccc1N1CCCC1	n	n	n	n	n	n
COc1ccc(S(=O)(=O)N2CCC(C(=O)N[C@@H](C)C(=O)NCc3ccccc3OC)CC2)cc1	n	n	n	n	n	n
COc1ccc(-c2noc(N3CCCC(C(=O)Nc4cc(F)ccc4F)C3)n2)cc1 (stereo not drawn)	n	n	n	n	n	n
O=Cc1cccc(OC(=O)/C=C/c2ccco2)c1	n	n	30	n	n	n
Cc1cc(C)n(-c2ccc(C(=O)OCC(=O)Nc3ccc(Cl)c(S(=O)(=O)N(C)C)c3)cc2)n1	n	n	25	n	n	73
Cn1c2ccccc2c2cc(/C=N/NC(=O)c3ccc(O)cc3O)ccc21	n	33	31	n	n	n
COc1ccc(CNS(=O)(=O)NCc2ccc(C)cc2)cc1OC	n	n	n	n	n	n
OC(CN1CC=C(/C=C/c2ccc(Br)cc2)CC1)c1ccccc1 (stereo not drawn)	n	n	n	n	n	n
COc1ccc(CCC(C)N2CCOCC2)cc1 (stereo not drawn)	n	n	n	n	n	n
CCCCN1C(=O)C(=O)N(CC(=O)Nc2cc(Cl)ccc2OC)C1=O	n	n	n	n	n	n
COCCCN1CC(=O)N2Cc3[nH]c4ccccc4c3C[C@H]2C1=O	n	n	n	n	n	n
NS(=O)(=O)c1ccc(N/N=C/c2ccccc2C(=O)O)c([N+](=O)[O-])c1	n	n	n	n	n	n
O=C(O)c1ccc(N2N=C(c3ccccc3)CC2c2ccccc2)cc1 (stereo not drawn)	n	n	32	n	n	n
CCOC(=O)/C=C/C(=O)OCC(=O)Nc1ccc(Cl)cn1	n	n	n	n	n	n
CCCCc1ccc(S(=O)(=O)NCCCN2CCCC2=O)cc1	n	n	28	n	n	n
O=C(CNc1cccc([N+](=O)[O-])c1)N1CCN(S(=O)(=O)c2ccc(Cl)cc2)CC1	n	n	x	n	24.5	n
CCC1S/C(=N\S(=O)(=O)c2cccs2)N(C2CCCCC2)C1=O (stereo not drawn)	n	n	n	n	25	n
CN(C(=O)c1ccc(NC(=O)Cc2ccccc2)cc1)c1ccccc1	n	n	n	n	n	n
O=C(CSc1ccc2ccccc2c1)NCCc1ccc(O)c(O)c1	n	n	27	n	n	n
Cc1ccc(CNC(=O)COC(=O)CCOc2ccc(C)cc2)cc1	n	n	27.0	n	n	n
N#C/C(=N\Nc1ccc(S(=O)(=O)N2CCc3ccccc32)cc1)C(N)=S	n	n	n	n	26.1	n
SMILES	DAGLB inh	PAFAH1B3 FP inh	pPAFAH FP inh	HTRA1 inh	PAFAH1B2 FP inh	PAFAH2 inh
O=C(CCNS(=O)(=O)c1ccc(Cl)cc1)N1CCCCCC1	n	n	n	n	27	n
O=C(NCC1CCCO1)/C(=C\c1ccccc1F)NC(=O)c1ccccc1 (stereo not drawn)	n	n	n	n	n	n
COc1ccc(S(=O)(=O)N2CCCCCC2)cc1C(=O)N(C)CC(=O)Nc1cc(C)ccc1C	n	n	x	n	n	n
CN(C)S(=O)(=O)c1ccc(Cl)c(NC(=O)COC(=O)CCC2CCCCC2)c1	n	n	25.2	n	n	37.7
Cc1ccccc1NC(=O)Cc1nc(COC(=O)c2ccc(Cl)nc2)cs1	n	n	n	n	n	n
COc1ccc(CNC(=O)COC(=O)CCC2CCCCC2)cc1	n	n	31	n	n	n
COc1cc(/C=N/NC(=O)c2sc3nc(C)cc(C)c3c2N)ccc1O	x	x	31	x	x	x
COC(=O)Cc1csc(Nc2ccc(F)c(Cl)c2)n1	n	n	25.0	n	n	n
O=C(Cc1ccccc1)Nc1ccc(N2CCCC2)cc1	n	n	33	n	n	n
OCCN1CCN(CC/C=C2/c3ccccc3Sc3ccc(C(F)(F)F)cc32)CC1	n	n	n	n	n	n
COc1ccc(CN(C)C(=O)c2ccc(Cl)c(S(=O)(=O)NCc3cccnc3)c2)cc1F	n	n	n	n	n	n
O=C(Nc1ccccc1)Nc1ccno1	n	n	n	n	n	n
CCN(CC)S(=O)(=O)c1ccc(N/N=C/c2ccccc2OCC(=O)O)c([N+](=O)[O-])c1	n	n	30	n	n	n
CC(C)(C)c1cc(=O)[nH]c(SCc2ccccc2)n1	n	n	31	n	n	n
CN(C)S(=O)(=O)c1ccc(Cl)c(NC(=O)COC(=O)CCSc2ccccc2)c1	n	n	n	n	n	n
Cc1ccc(CN2[C@@H](CC3CCCCC3)COCCS2(=O)=O)cc1	n	n	n	n	31	n
CC(OC(=O)C1=NNC(=O)CC1)C(=O)Nc1ncc(Cl)cc1Cl (stereo not drawn)	n	n	n	n	n	n
O=C(CN1CCN(C(=O)C2CCCO2)CC1)Nc1ccc(Cl)c(Cl)c1 (stereo not drawn)	n	n	n	n	n	n
NS(=O)(=O)c1ccc(CCNC(=O)c2ccc3c(=O)n4c(nc3c2)CCCCC4)cc1	n	n	n	n	n	n
COCCCNC(=O)CSc1ccsc1[N+](=O)[O-]	n	n	n	n	n	n
NC(=O)C1CC(=O)N(CCc2ccc(F)cc2)C1 (stereo not drawn)	n	n	n	n	n	n
COC(=O)CCC/C=C1/SCC(NC(=O)c2ccccc2)C1O (stereo not drawn)	n	n	n	n	n	n
CCC(=O)NC(c1cccs1)c1cc([N+](=O)[O-])c2cccnc2c1O (stereo not drawn)	n	n	n	n	n	n
O=C(O)CCCC(=O)Nc1ccc(Cl)cc1	n	n	n	n	n	n
Cc1cccc(Nc2nnc(SCC(O)=C(C#N)c3nc4ccccc4[nH]3)s2)c1	n	n	x	n	26	n
C=CCOC(=O)C(=O)/C=C/c1csc2ccccc12	n	n	n	n	n	n
CCOc1ccccc1OCCCC(=O)N1CCN(S(=O)(=O)c2ccc(C)cc2C)CC1	n	n	n	n	n	n
CC(C)c1ccc(C(=O)COC(=O)C(O)c2ccccc2)cc1 (stereo not drawn)	n	n	29	n	n	n
CC(NC(=O)COC(=O)c1ccc(OCC2CCCO2)cc1)c1ccccc1Cl (stereo not drawn)	n	n	25.1	n	n	88.1
O=C(Cc1cccs1)NNC(=S)NCc1ccc(Cl)cc1	n	n	n	n	55	n
